Screens: PubChem, National Center for Advancing Translational Sciences (NCATS)
A selection: hits, their analogues and other compounds. The true share with any hit is near 2.4%.
Pol eta inh-1: blocks human DNA polymerase eta activity | Q9Y253 | recombinant Pol eta, fluorescent DNA replication assay | Potency, µM (highest dose often 114 µM), hits mostly inhibitors | 1.2% of 390,000 active | AID 588591
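Fluorescent replication assay: 50 nM final substrate added after a 15 min room-temperature compound preincubation with 10 nM enzyme. Signal taken at 0 min and again at 10 min.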
POLI inh: DNA polymerase iota (human) inhibition. AID 588590. 1% of 390,000 active. Pol iota fluorescent replication assay, 10 min. Potency, µM (doses to about 115 µM), most hits filed as inhibitors
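Pol iota at 10 nM preincubated 15 min with compounds at room temperature; reaction started with fluorescent substrate, 50 nM final. Fluorescence read kinetically at 0 and 10 min; buffer-only wells as negative control.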
Pol beta inh: blocks human DNA polymerase beta activity | 1.3% of 340,000 active | P06746 | Potency, µM (highest dose often 114 µM), most hits filed as inhibitors | Pol beta primer extension/strand displacement, fluorescence kinetic
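Kinetic readout of DNA synthesis with strand displacement by Pol beta. Compound and 10 nM enzyme sit 15 min at room temperature; 50 nM substrate starts the reaction, read immediately and at 10 min.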
FEN1 inhibitor: blocks human flap endonuclease 1; P39748; Recombinant FEN1 flap cleavage, fluorescence, 15 min; Potency, µM (doses to about 114 µM), usual class: inhibitors; 0.35% of 390,000 active; further: nearly all actives have a fitted effect of over 65% in size
Target sequence (P39748 whole entry, looked up): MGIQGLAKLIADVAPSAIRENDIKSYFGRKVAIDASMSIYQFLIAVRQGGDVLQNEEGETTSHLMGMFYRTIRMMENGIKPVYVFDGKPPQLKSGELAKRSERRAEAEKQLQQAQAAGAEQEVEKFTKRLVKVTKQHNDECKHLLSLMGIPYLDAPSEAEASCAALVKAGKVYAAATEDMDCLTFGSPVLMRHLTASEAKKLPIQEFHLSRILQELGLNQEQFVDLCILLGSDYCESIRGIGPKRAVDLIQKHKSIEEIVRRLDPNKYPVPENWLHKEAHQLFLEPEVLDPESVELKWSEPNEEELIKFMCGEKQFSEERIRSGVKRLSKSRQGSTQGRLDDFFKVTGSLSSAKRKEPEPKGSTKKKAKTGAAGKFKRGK
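In this screen, 50 nM flap DNA substrate was added to 10 nM FEN1 pretreated with compound for 15 min at room temperature; cleavage was followed with reads at 0 and 15 min, and Hill fitting gave concentration–response parameters.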
WRN helicase inh: blocks human WRN helicase. Q14191. 0.46% of 360,000 active. WRN helicase unwinding, fluorescent forked duplex, kinetic. Potency, µM (series often up to 114 µM), actives largely listed as inhibitors; further: nearly all actives have a fitted effect of over 55% in size
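WRN at 20 nM final was preincubated with compound for 15 min at room temperature; reaction started with 100 nM forked duplex oligonucleotide carrying fluorophore and quencher plus 2 mM ATP (final). Unwinding followed kinetically by red fluorescence (ex 525/em 598 nm).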
Pol kappa inh-1: DNA polymerase kappa (human) inhibition | 0.53% of 400,000 active | AID 588579 | purified Pol kappa, fluorescent DNA synthesis assay, 10 min | Q9UBT6 | Potency, µM (titrated, usually from 107 µM), usual class: inhibitors
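Enzyme at 10 nM met test compounds for 15 min at room temperature. Substrate addition (50 nM final) began the reaction, which was monitored by fluorescence at 0 and 10 min.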
GALK confirm: galactokinase (human) inhibition, confirmation; shares compounds with Pol eta inh-1; purified GALK, Kinase-Glo ATP depletion luminescence; Potency, µM (doses to about 115 µM), most hits filed as inhibitors; 70% of 150 active; AID 2015
Target sequence (P51570 whole entry, looked up): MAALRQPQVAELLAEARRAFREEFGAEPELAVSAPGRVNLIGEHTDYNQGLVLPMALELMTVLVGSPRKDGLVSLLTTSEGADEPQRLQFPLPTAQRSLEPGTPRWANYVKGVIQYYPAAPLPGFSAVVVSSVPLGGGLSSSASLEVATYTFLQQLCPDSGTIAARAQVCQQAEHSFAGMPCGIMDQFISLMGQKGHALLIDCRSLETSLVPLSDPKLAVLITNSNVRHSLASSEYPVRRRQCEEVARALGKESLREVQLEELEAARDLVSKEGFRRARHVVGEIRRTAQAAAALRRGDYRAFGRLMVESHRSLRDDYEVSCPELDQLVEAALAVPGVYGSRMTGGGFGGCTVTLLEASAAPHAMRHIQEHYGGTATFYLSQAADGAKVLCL
GALK redox cs: counter-screen for GALK inhibitors: redox cycling H2O2 generation; shares compounds with Pol eta inh-1; Phenol red-HRP H2O2 redox cycling, absorbance 600 nm; Potency, µM (doses to about 115 µM), usual class: inhibitors; 40% of 150 active
HEK293 tox: counter-screen for GALK inhibitors: HEK293 cell cytotoxicity; HEK-293 viability, ATP luminescence (CellTiter-Glo), 24/48 h; shares compounds with Pol eta inh-1; Potency, µM (series often up to 46.1 µM), hits mostly inhibitors; AID 2547; 10% of 170 active
Pol kappa inh-2: confirmation of human DNA polymerase kappa inhibitors. shares compounds with Pol eta inh-1. 76% of 920 active. Potency, µM, most hits filed as inhibitors. AID 720501. purified Pol-kappa, fluorescent strand-displacement substrate
Pol eta inh-2: Pol eta (human) inhibition, cherry-pick confirmation; shares compounds with Pol eta inh-1; Pol eta primer extension, TAMRA/BHQ fluorescence, 10 min; Potency, µM, most hits filed as inhibitors; 64% of 2,600 active; AID 720502
Of the large screens only hits and unclear results are named; the others gave an inactive call (follow-up assays come after a bar, where shown). The call rests on the fitted dose curve; in most records, active means well fitted curve in the direction sought with a large enough effect; inconclusive means small, poorly fitted or top-dose-only effect, or another doubt; inactive means no such curve, though single readings can be large; an effect the other way counts as inactive or inconclusive.

CCOc1ccc(NC(=O)CCc2nnc3n(C)c(=O)c4sccc4n23)cc1	Pol kappa inh-1 inconclusive (no result: WRN helicase inh)
CCCc1ccc(OCc2ccc(C(=O)Nc3ccccc3C(=O)OC)o2)cc1	Pol beta inh inconclusive (no result: WRN helicase inh)
Clc1ccc(-c2noc3ncnc(N4CCCCC4)c23)cc1	none (no result: WRN helicase inh)
O=C1C=C(N(CCO)Cc2ccccc2)c2ccccc2C1=O	Pol eta inh-1 20µM, POLI inh 4.47µM | GALK confirm 11.9µM | GALK redox cs 5.95µM | HEK293 tox inactive
CCNc1nc(NCC)n2c(SCC(=O)Nc3ccc(NC(C)=O)cc3)nnc2n1	Pol eta inh-1 39.8µM, POLI inh inconclusive, Pol kappa inh-1 inconclusive (no result: Pol beta inh) | Pol eta inh-2 inconclusive
NC(=O)COC(=O)c1ccc(S(=O)(=O)NCc2ccco2)cc1	Pol eta inh-1 35.5µM, POLI inh 14.1µM, Pol beta inh inconclusive, Pol kappa inh-1 inconclusive | Pol eta inh-2 inconclusive
CCCCC/C=C\C/C=C\CCCCCCCC(=O)O[C@@H](CO)COC(=O)CCCCCCCCCCCCCCCCC	none (no result: Pol eta inh-1, POLI inh, Pol beta inh, FEN1 inhibitor, WRN helicase inh)
CC(C)NC(=O)N1CC[C@@]2(CCCN(C(=O)c3csnn3)C2)C1	none (no result: Pol eta inh-1, POLI inh, Pol beta inh, FEN1 inhibitor, WRN helicase inh)
COc1cc(N)c(C(=O)c2nccc3cc(OC)c(OC)cc23)cc1OC	none
CC(C)ON([C@@H](C(=O)NO)C(C)C)S(=O)(=O)c1ccc(-c2ccccc2)cc1	none (no result: Pol eta inh-1, POLI inh, Pol beta inh, FEN1 inhibitor, WRN helicase inh)
COc1cc(/C=C2/C(=N)N3OC(C)=CC3=NC2=O)ccc1OC(=O)c1ccco1	none
O=C(Nc1nnc(C2CC2)s1)C1CC(=O)N(c2ccc3c(c2)OCCO3)C1 (centres undefined)	Pol eta inh-1 20µM, POLI inh 44.7µM, Pol beta inh inconclusive, Pol kappa inh-1 inconclusive | Pol eta inh-2 inconclusive
Cc1ccc(C)c(NC(=O)Cc2ccc(S(=O)(=O)N3CCCCC3)s2)c1	Pol eta inh-1 inconclusive
COc1c(O)cc2c(c1O)C1OC(CO)C(O)C(O)C1OC2=O (centres undefined)	none (no result: Pol beta inh)
Cc1cc(N2CCOCC2)c2c(N)cc(C)c(C)c2n1	none
Cc1ccccc1-c1noc(-c2cc(C(C)C)[nH]n2)n1	none (no result: WRN helicase inh)
Cc1ccc(-n2[nH]c(C)c(/C=N/Nc3ccc([N+](=O)[O-])cc3[N+](=O)[O-])c2=O)cc1C	Pol eta inh-1 20µM, POLI inh inconclusive, WRN helicase inh inconclusive | Pol eta inh-2 inconclusive
N#Cc1c(NC(=O)/C=C/c2ccco2)sc2c1CCCC2	Pol eta inh-1 inconclusive, POLI inh 50.1µM, Pol beta inh inconclusive, WRN helicase inh inconclusive | Pol eta inh-2 84.9
CCc1ccc(NC(=O)Cn2cnc3sc(C)c(S(=O)(=O)N4CCN(c5ccccc5OC)CC4)c3c2=O)cc1	none (no result: WRN helicase inh)
CC(=O)NC(Cc1ccc(Cl)cc1)C(=O)NCC(N)C(=O)c1ccccc1 (centres undefined)	none (no result: Pol eta inh-1, Pol beta inh, WRN helicase inh)
CCCc1cc(=O)oc2cc(OCC(=O)NC(Cc3c[nH]c4ccc(O)cc34)C(=O)O)c(Cl)cc12 (centres undefined)	Pol eta inh-1 39.8µM, POLI inh inconclusive, Pol kappa inh-1 inconclusive | Pol eta inh-2 inconclusive
CCOC(=O)CSc1nnc(CNc2cccc(Cl)c2)n1C	none
Cc1ccc(S(=O)c2ccc([N+](=O)[O-])c3nonc23)cc1 (centres undefined)	Pol eta inh-1 14µM, WRN helicase inh 79µM (no result: POLI inh, Pol beta inh, FEN1 inhibitor, Pol kappa inh-1) | Pol kappa inh-2 inconclusive | Pol eta inh-2 34
Cc1ccc(OCC(=O)Nc2nnc(S(=O)(=O)N3CCC(C)CC3)s2)cc1	Pol eta inh-1 inconclusive, POLI inh inconclusive, Pol beta inh inconclusive, Pol kappa inh-1 inconclusive | Pol eta inh-2 84.9
O=C(N/N=C/c1cc(Br)c(O)c(Br)c1O)c1ccc2c(c1)OCCO2	Pol eta inh-1 inconclusive, POLI inh inconclusive, Pol beta inh 39.8µM | Pol kappa inh-2 33.6 | Pol eta inh-2 inconclusive
COc1ccccc1-c1nc(NC2CC2)c2ccccc2n1	none (no result: Pol eta inh-1, POLI inh, Pol beta inh, FEN1 inhibitor, WRN helicase inh)
COc1cccc(Nc2ncc3nc(-c4cn(C)c5ccccc45)c(=O)n(CCC#N)c3n2)c1	none (no result: Pol eta inh-1, POLI inh, Pol beta inh, FEN1 inhibitor, WRN helicase inh)
COc1cc(/C=C2\C(=N)N3N=C(S(=O)(=O)CC(C)C)SC3=NC2=O)ccc1OC(=O)c1ccco1	none (no result: Pol eta inh-1, POLI inh, FEN1 inhibitor, WRN helicase inh, Pol kappa inh-1) | GALK confirm 26.6µM | GALK redox cs inactive | HEK293 tox inactive
Cc1ccc(S(=O)(=O)c2cn(Cc3cccc(F)c3)c3cc(N4CCCC4)c(F)cc3c2=O)cc1	none (no result: WRN helicase inh)
Cc1cc(/C=C(/C#N)c2nc3ccccc3[nH]2)c(C)n1-c1ccccc1C(=O)O	Pol eta inh-1 18µM, POLI inh 11µM, Pol beta inh 20µM, WRN helicase inh inconclusive, Pol kappa inh-1 inconclusive | Pol kappa inh-2 17 | Pol eta inh-2 38
O=C(Nc1nnc(S(=O)(=O)N2CCOCC2)s1)c1ccccc1	Pol eta inh-1 39.8µM, POLI inh inconclusive, Pol beta inh inconclusive, Pol kappa inh-1 inconclusive | Pol kappa inh-2 37.7 | Pol eta inh-2 inconclusive
COc1cc(/C=C2\C(=N)N3N=C(S(C)(=O)=O)SC3=NC2=O)ccc1OCCOc1ccc(C)cc1	Pol eta inh-1 inconclusive, POLI inh inconclusive | Pol kappa inh-2 26.7 | Pol eta inh-2 inconclusive
CC(=O)OCC1=C(C(=O)O)N2C(=O)C(NC(=O)Cn3nc(C(F)F)c(Cl)c3C)C2SC1 (centres undefined)	Pol eta inh-1 20µM, POLI inh inconclusive, Pol beta inh 28µM, Pol kappa inh-1 50µM | Pol eta inh-2 60
Cc1ccnc(NS(=O)(=O)c2ccc(NC(=O)c3ccc(N4C(=O)CCC4=O)cc3)cc2)n1	Pol eta inh-1 8.91µM, POLI inh inconclusive, Pol beta inh inconclusive, WRN helicase inh inconclusive, Pol kappa inh-1 inconclusive | Pol eta inh-2 67.5
CC(=O)N1CCN(/[N+]([O-])=N/Oc2ccc([N+](=O)[O-])cc2[N+](=O)[O-])CC1	POLI inh inconclusive (no result: Pol eta inh-1, Pol beta inh, WRN helicase inh)
CCc1cc2cc(C(=O)Nc3ccccc3F)sc2s1	none
